The campaign covered roughly 300,000 compounds. About 2,300 (0.77%) were called active. This excerpt belongs to a sample that is enriched for actives. Unmarked numbers belong to inactive results.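 How the source made its calls: active means mean activation of at least 80% with every replicate also reaching 80%; inconclusive means mean reaches 80% but some replicate falls short; inactive means the rest.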

This experiment is described as follows: activators of MITF-driven TRPM1 promoter reporter, primary screen, cell-based, SK-MEL-5, luciferase, single point (AID 588334).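 Further: 0% = neutral control wells and 100% = parthenolide positive control wells.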 Conditions: SK-MEL-5 TRPM1-promoter luciferase, 24 h; at 12.5 µM; hits give high values; % of positive control, neutral wells = 0.
For the molecule `CSCCC(NC(=O)COc1ccccc1)C(=O)N1CCN(c2cccc(C(F)(F)F)c2)CC1` (stereo unspecified), the activation is 8.6%.

For the molecule `COc1cccc2[nH]c(C(=O)NCCc3ccccc3)cc12`, the activation is 110% (active).

With `COc1cccc(NC(=O)c2ccccc2SC)c1`, the activation was 6.57%.

As for `O=C(NC1CCCCCC1)c1cccnc1Sc1ccc(Cl)cc1`, the activation was 6.6%.

Regarding `Cc1ccc(C(=O)NNC(=O)c2ccc3c(c2)OCCO3)cc1`, the activation is 109% (active).

For the molecule `CC(=C/c1ccccc1)/C=N/NC(=O)c1cc(C)oc1C`, the activation was 25.1%.

On to `COc1cc(/C=C2\Oc3ccc(C#Cc4ccc(O)cc4)cc3C2=O)cc(OC)c1`, for which the activation is -73.4%.

Take `COc1ccc(CN2C(CC(=O)Nc3cccnc3)c3ccc(C(F)(F)F)cc3S2(=O)=O)cc1` (stereo unspecified): the activation is 11.4%.

On to `O=C(Cc1nc2ccccc2[nH]c1=O)c1ccc(Cl)cc1`, for which the activation is 50.8%.

In the case of `Cc1cc(/C=C2\SC(=O)N(C)C2=O)c(C)n1-c1cccc(C(=O)O)c1`, the activation was 3.12%.

With `O=C(Nc1nc(-c2ccc(-c3ccccc3)cc2)cs1)c1cnccn1`, the activation was 1.68%.

On to `COc1ccc(NC(=S)N2N=CCC2c2ccccc2)cc1` (stereo unspecified), for which the activation is 90.9% (active).

On to `Cc1ccc(S(=O)(=O)N2CCN(C(=O)c3cc(S(=O)(=O)N4CCOCC4)ccc3F)CC2)cc1`, for which the activation was -4.55%.

As to `CC(C)Cc1nnc(N)s1`, the activation is -14.5%.

For `Cc1ccc2sc(NNC(=O)c3ccc4c(c3)OCCO4)nc2c1C`, the activation was -0.623%.

`CC(C=Cc1ccccc1)=NNS(=O)(=O)c1ccc([N+](=O)[O-])cc1`: the activation was -13.6%.

On to `CS(=O)(=O)N1CCc2cc(C(=O)Nc3ccccc3)ccc21`, for which the activation is 49.3%.

As to `C1=C(CCNc2ncnc3c2cnn3-c2ccccc2)CCCC1`, the activation was 94.3% (active).

Turning to `CCOC(=O)c1ccc(NC(=O)CNC(=O)c2ccco2)cc1`, the activation is 7.02%.

As to `COc1ccc(C(=O)Nc2cc(S(=O)(=O)N3CCCC3)ccc2Cl)cc1`, the activation was 5.82%.

With `Cc1ccccc1CC1(CO)CCCN(C(=O)c2cc(-c3ccccc3)no2)C1` (stereo unspecified), the activation is 6.1%.

With `COc1ccccc1N(CC(=O)Nc1ccc(C)cc1Cl)S(=O)(=O)c1cccs1`, the activation is -4.34%.

As to `O=C(Nc1nc(-c2cccnc2)cs1)c1ccccc1F`, the activation is 72.7%.

`COc1ccc(NC(=O)Nc2cccc3cccnc23)cc1`: the activation was 40.1%.

Regarding `COc1cccc(CC(=NO)c2cccc(OC)c2)c1`, the activation is 1.7%.

For the molecule `O=C(Nc1ccc(S(=O)(=O)N2CCOCC2)cc1)C1CCN(S(=O)(=O)c2ccc(Cl)cc2)CC1`, the activation is -12.4%.

As for `COc1ccc(-c2nc3cc(C)ccn3c2NC2CCCCC2)cc1SC1CCCCC1`, the activation is 7.59%.

Regarding `Cc1ccc2nc(N3CCN(C(=O)c4ccco4)CC3)sc2c1`, the activation was 103% (active).

For `COC(=O)c1ccc(NCc2cc(O)ccc2O)cc1`, the activation is 3%.

Turning to `CCC(CO)Oc1cc(NCc2ccccc2)c2ncn(C3CCCC3)c2c1` (stereo unspecified), the activation was 9.77%.

As for `O=C(COC(=O)c1ccc2c(c1)OCCO2)NCc1ccccc1Cl`, the activation was 4.3%.

In the case of `O=C(Cc1ccc(S(=O)(=O)N2CCOCC2)s1)Nc1ccc(Br)c(C(F)(F)F)c1`, the activation was 17.8%.

With `C=CCC[C@H](Cc1ccc(F)cc1)C(=O)OC[C@@H](NC(=O)[C@@H](CC=C)CC(=O)N[C@H](CO)Cc1ccccc1)C(C)(C)C`, the activation is -0.905%.

As for `CCC(C)C1(C2CCCC2)NC(=O)NC1=O` (stereo unspecified), the activation is -0.575%.

For the molecule `O=C(/C=C/Nc1ccccc1)c1cnc(-c2ccccc2)s1`, the activation was 37.6%.

For `Cc1nc2ccc(NC(=O)C(F)(F)F)cc2o1`, the activation was -1.51%.

Regarding `CSc1ccccc1NC(=O)c1cnc2sc(C)cn2c1=O`, the activation is 126% (active).

As for `Cc1noc(C)c1CCC(=O)N1CCCC(CO)(Cc2ccccc2)C1` (stereo unspecified), the activation is 67.5%.

On to `COc1cc(/C=C/CNC[C@H]2O[C@@H](n3cnc(C(N)=O)n3)[C@H](O)[C@@H]2O)ccc1O`, for which the activation is -8.98%.

As to `COc1ccc2nc(SCc3ccccc3)nc(C)c2c1`, the activation was 91.9% (active).

Regarding `CC1(C)C[C@H]2C3=CCC4[C@@]5(C)CC[C@H](O)[C@](C)(CO)C5CC[C@@]4(C)[C@]3(C)C[C@@H](O)[C@@]2(CO)[C@@H](O)[C@@H]1O` (stereo partly specified), the activation is -11.2%.

In the case of `O=C(Nc1ccccc1)c1ccc2c(c1)OCCCO2`, the activation is 24.5%.

With `COc1ccc(-c2nnc3ccc(SCc4ccccc4)nn23)cc1`, the activation is -5.03%.

`CC(=O)N1CCc2ccc(N)cc21`: the activation is -5.2%.

In the case of `COc1cccc(CNC(=O)CCCC(=O)Nc2cccc([N+](=O)[O-])c2)c1`, the activation was -21%.

For the molecule `CSc1ccccc1NC(=O)c1ccc2c(c1)CCN2S(C)(=O)=O`, the activation was 25.3%.

As for `Fc1cccc(Cl)c1CSc1ccc(-c2ccco2)nn1`, the activation was 93.7% (active).

In the case of `Nc1ccc(-c2nnc(-c3ccc(-c4ccccc4)cc3)o2)cc1`, the activation was 89.1% (active).

On to `CCCn1nnc2sc3c(c2c1=O)CCC(C)C3` (stereo unspecified), for which the activation was 99.2% (active).

On to `COC1=NC2=NCCN2C(OC)=N1`, for which the activation was 4.31%.

Consider `Cc1cccc(C=CC(=O)c2ccc(Cl)cc2)c1`, for which the activation is 35.1%.

As to `N#CC(=C1CCCC1)c1nc(-c2ccc(Cl)cc2)cs1`, the activation is 91.3% (active).

With `COc1cccc(C(=O)CC(=O)C(=O)Nc2ccc([N+](=O)[O-])cc2C)c1`, the activation is 0.189%.

Turning to `Cn1c(-c2ccc(C(F)(F)F)cc2)cc2onc(-c3ccccc3)c2c1=O`, the activation was 126% (active).

For `O=C(CCc1ccccc1)Nc1cccc(-c2nnc(-c3ccco3)o2)c1`, the activation is 10.8%.

With `CC(C)(C)c1ccc(/C=C/C(=O)NCCCn2ccnc2)cc1`, the activation was -9.17%.

Consider `Nc1nnc(SCn2nnc3ccccc3c2=O)s1`, for which the activation was -7.75%.

`c1cnc(Nc2nc(-c3ccc4ccccc4c3)cs2)nc1`: the activation was 103% (active).

For the molecule `O=C(COC(=O)c1ccccc1)c1ccc2c(c1)OCCO2`, the activation is 17.6%.

`CC/C(=C\c1ccc(Cl)cc1)c1ccncc1`: the activation is -3.21%.

For the molecule `COc1ccc(CCNC(=O)c2ccccc2OCc2ccccc2)cc1`, the activation was -7.11%.

In the case of `COc1ccc(C(=S)Nc2ccccc2)cc1`, the activation was 33.5%.

Turning to `CCN(CC)CCCC(C)n1c2nc(=O)[nH]c(=O)c-2nc2cc(Cl)ccc21` (stereo unspecified), the activation was -84%.

Regarding `CC(=O)OC1CCC2(C)C(=CCC3C4CC(=O)N(O)C(=O)C4(C)CCC32)C1` (stereo unspecified), the activation is -5.88%.

Take `Brc1ccc(CSc2ccc(-c3ccco3)nn2)cc1`: the activation was 71.9%.

With `CSCCC(NS(=O)(=O)c1ccc(C)cc1)C(=O)N(C)CC(=O)Nc1ccccc1Br` (stereo unspecified), the activation is -13.8%.

For the molecule `Cc1ccccc1Nc1nc(-c2cccnc2)cs1`, the activation was 97.6% (active).

Turning to `COc1ccc2c(c1)CCc1c(C(=O)N3CCc4ccccc4C3)noc1-2`, the activation is 18.4%.

For the molecule `CC(=O)c1cccc(NC(=O)Nc2ccc(C)cc2)c1`, the activation was 104% (active).

Turning to `O=C(Cc1ccc(Cl)cc1)c1ccccc1`, the activation is 89.3% (active).

For the molecule `CCCSc1ccc([C@H]2N[C@@](Cc3ccccc3)(C(=O)OC)[C@H]3C(=O)N(C)C(=O)[C@@H]23)cc1`, the activation was 1.47%.

In the case of `CCCCN(C(=O)CSCc1ccc(C)cc1)c1c(N)n(Cc2ccccc2)c(=O)[nH]c1=O`, the activation is 15.5%.

Turning to `COCCOC(=O)c1[nH]c2c(c1C)C(=O)CC(c1ccc(OC)cc1)C2` (stereo unspecified), the activation was 8.85%.

With `O=C(Nc1ccc(O)cc1)c1ccc(NC(=O)c2ccco2)cc1`, the activation was 30.3%.

For the molecule `O=C(OCCOc1ccccc1Cl)c1cc(S(=O)(=O)N2CCCCC2)ccc1N1CCOCC1`, the activation was -10.6%.

Consider `COc1ccc(CN2CCN(C(=O)c3cc(C4CC4)nn3-c3ccccc3)CC2)cc1F`, for which the activation is -1.05%.

In the case of `CCc1c(Nc2ccccc2Cl)nc(N)[nH]c1=O`, the activation is 0.399%.

Take `CCCOC(=O)c1[nH]c2c(c1C)C(=O)CC(c1cccs1)C2` (stereo unspecified): the activation is -44.3%.

On to `O=C(Nc1ccc(Cl)cn1)c1ccc2c(c1)OCCO2`, for which the activation was 5.88%.

Regarding `Cc1cc(NC(=O)c2cc3ccccc3o2)no1`, the activation is -6.37%.

With `NC(=O)C1(Nc2ccc(-c3ccccc3)cc2)CCCC1`, the activation was 5.06%.

Consider `CCCCc1ccc(NC(=S)NCCCN2CCOCC2)cc1`, for which the activation was 13.8%.

Turning to `O=C(NCc1ccc2c(c1)OCO2)c1ccc(Cl)s1`, the activation was 9.51%.

As to `C=CC(COCc1ccccc1)N(CC(=O)OC)S(=O)(=O)c1cc(Br)ccc1OC` (stereo unspecified), the activation was -10.3%.

`COc1ccc(Nc2nnc(C)c3ccccc23)cc1`: the activation is 24.4%.

For the molecule `Cc1nn(-c2ccc([N+](=O)[O-])cc2)c(N)c1-c1ccccc1`, the activation was 97.5% (active).

On to `O=C(CSCc1ccccc1)N1CCc2ccccc21`, for which the activation is 95% (active).

Regarding `Nc1cc2c(cc1Br)-c1ccc(F)cc1C2=O`, the activation was 7.07%.

For `COc1ccc(S(=O)(=O)Nc2cccc3c2O[C@H](CN(C)S(=O)(=O)c2ccc(OC)cc2)[C@@H](C)CN([C@H](C)CO)C3=O)cc1`, the activation was 0.473%.

Consider `CC(=O)Nc1ccc(-c2csc(NC=C3C(=O)OC(C)(C)OC3=O)n2)cc1`, for which the activation is 8.13%.

Regarding `CSc1ccccc1NC(=O)c1cc(Cl)sc1Cl`, the activation is 3.8%.
